Test results as given in PubChem BioAssay (NCI).
Compounds without any hit were thinned out: in the full panel of roughly 79,000, 15% have a hit. Unmarked numbers belong to inactive results. Active and inactive are the calls of the source. No stated cut-off is given here; in the data, active means growth inhibition above about 70%; inactive means the rest.

Key:
[1] = NCI Yeast Anticancer Drug Screen. Data for the mlh1 rad18 strain (AID 175); settings: S. cerevisiae mlh1 rad18 strain growth inhibition, stronger effect = higher value
In short: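 Compound-treated yeast growth, normalised to vehicle controls. Strain bears defined DNA repair mutations.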

[2] = NCI Yeast Anticancer Drug Screen. Data for the rad18 strain (AID 177); settings: S. cerevisiae rad18 mutant growth inhibition, stronger effect = higher value
In short: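 Inhibition values reflect reduced yeast growth compared with vehicle-treated controls, using a strain engineered with a DNA damage repair defect.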

[3] = NCI Yeast Anticancer Drug Screen. Data for the rad52 strain (AID 147);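 further: 0% = growth of vehicle-treated control cultures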; settings: S. cerevisiae rad52 mutant growth inhibition, stronger effect = higher value
In short: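 Genetically altered yeast (DNA damage repair defect) treated with compound; inhibition calculated relative to vehicle.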

[4] = NCI Yeast Anticancer Drug Screen. Data for the wt1 strain (AID 149);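 further: 0% = growth of vehicle-treated wt1 cultures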; settings: S. cerevisiae wt1 strain (SPY 50644) growth inhibition, stronger effect = higher value
In short: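 Growth inhibition read against vehicle controls after compound exposure of the wt1 yeast strain.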

[5] = NCI Yeast Anticancer Drug Screen. Data for the rad50EPP+ strain (AID 151);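 further: 0% = growth of vehicle-treated control cultures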; settings: S. cerevisiae rad50 mutant strain, stronger effect = higher value
In short: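 Strain rad50EPP+; compound exposure; % growth inhibition vs vehicle.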

[6] = NCI Yeast Anticancer Drug Screen. Data for the rad50 strain (AID 155);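 further: 0% = growth of vehicle-only cultures of the same strain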; settings: S. cerevisiae rad50 strain growth inhibition, stronger effect = higher value
In short: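 Readout: growth inhibition relative to vehicle-treated cultures. Compound exposure was carried out in a genetically defined yeast strain deficient in DNA damage repair.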

[7] = NCI Yeast Anticancer Drug Screen. Data for the rad14 strain (AID 159);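 further: 0% = growth of vehicle-treated control cultures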; settings: S. cerevisiae rad14 strain growth inhibition, stronger effect = higher value
In short: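 Growth inhibition vs vehicle controls; genetically altered yeast strain (DNA damage repair defect) treated with test compounds.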

[8] = NCI Yeast Anticancer Drug Screen. Data for the sgs1 mgt1 strain (AID 161);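 further: 0% = growth of cultures given vehicle only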; settings: S. cerevisiae sgs1 mgt1 strain, stronger effect = higher value
In short: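 Inhibition of yeast growth, normalised to vehicle-treated controls, is reported for a strain bearing genetic alterations in DNA damage repair.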

[9] = NCI Yeast Anticancer Drug Screen. Data for the CLN2oe strain (AID 163);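 further: 0% = growth of vehicle-only control cultures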; settings: S. cerevisiae CLN2oe strain, stronger effect = higher value
In short: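 Strain altered in cell-cycle control, incubated with compound; growth compared to solvent-treated controls.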

[10] = NCI Yeast Anticancer Drug Screen. Data for the cln2 rad14 strain (AID 165);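 further: 0% = growth equal to vehicle treated cultures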; settings: S. cerevisiae cln2 rad14 strain, stronger effect = higher value
In short: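 The screen exposed genetically defined yeast (cln2 rad14) to test compounds and scored growth inhibition relative to vehicle-treated controls.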

[11] = NCI Yeast Anticancer Drug Screen. Data for the bub3 strain (AID 167); settings: S. cerevisiae bub3 mutant strain, stronger effect = higher value
In short: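 Readout: yeast growth inhibition, expressed relative to vehicle-only wells. The test organism is a mutant strain from a panel with lesions in DNA repair or checkpoint genes.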

[12] = NCI Yeast Anticancer Drug Screen. Data for the wt2 strain (AID 169);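 further: 0% = growth of vehicle-treated yeast cultures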; settings: S. cerevisiae wt2 strain growth inhibition, stronger effect = higher value
In short: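 Steps: yeast strain treated with compound; growth recorded; inhibition calculated relative to cultures given vehicle alone.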

[13] = NCI Yeast Anticancer Drug Screen. Data for the mlh1 strain (AID 171);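 further: 0% = growth of vehicle-treated control cultures of the same strain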; settings: S. cerevisiae mlh1 strain growth inhibition, stronger effect = higher value
In short: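 Yeast screen: mutant strain plus compound, growth scored against vehicle control wells.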

[14] = NCI Yeast Anticancer Drug Screen. Data for the sgs1 strain (AID 173);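 further: 0% = growth of vehicle-only control cultures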; settings: S. cerevisiae sgs1 mutant, stronger effect = higher value
In short: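 Inhibition of yeast growth served as the measure. The mutant strain was treated with each compound, and growth was normalised to cultures receiving vehicle alone.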

[15] = NCI Yeast Anticancer Drug Screen. Data for the mec2-1 strain (AID 157); settings: S. cerevisiae mec2-1 strain, stronger effect = higher value
In short: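 Cells of the genetically defined mec2-1 yeast strain are incubated with test compound. Inhibition of growth is calculated against vehicle-treated controls.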

[16] = at 5.0 µM (retest, dose inferred, filed as 0.5)
[17] = at 50.0 µM (retest, dose inferred, filed as 5.0)

In the case of CCC(c1ccc(O)cc1)C(CC)c1ccc(OCCN)cc1 (stereo unspecified), the growth inhibition [1, 16] is reported as 12%, the growth inhibition [1, 17] is reported as 87% (active) and the growth inhibition ([1]; at 50.0 µM) is reported as 14.6%. For the same compound, the growth inhibition ([2]; at 1.2 µM) was -7%, the growth inhibition ([2]; at 3.7 µM) was -6% and the growth inhibition ([2]; at 11.0 µM) was -6%. The growth inhibition ([2]; at 33.0 µM) was 0% and the growth inhibition ([2]; at 100.0 µM) was 91% (active).

S=c1nc(Cl)cc2[nH]c(Cl)cn12 showed a growth inhibition ([3]; at 1.2 µM) of 2%, a growth inhibition ([3]; at 3.7 µM) of 6% and a growth inhibition ([3]; at 11.0 µM) of 14%. For the same compound, the growth inhibition ([3]; at 33.0 µM) was 43%, the growth inhibition ([3]; at 100.0 µM) was 93% (active) and the growth inhibition ([4]; at 1.2 µM) was -3%. The growth inhibition ([4]; at 3.7 µM) was -3%, the growth inhibition ([4]; at 11.0 µM) was -2% and the growth inhibition ([4]; at 33.0 µM) was 13%. The growth inhibition ([4]; at 100.0 µM) was 42%, the growth inhibition ([5]; at 1.2 µM) was 4% and the growth inhibition ([5]; at 3.7 µM) was 18%. For the same compound, the growth inhibition ([5]; at 11.0 µM) was 44%, the growth inhibition ([5]; at 33.0 µM) was 89% (active) and the growth inhibition ([5]; at 100.0 µM) was 98% (active). The growth inhibition ([6]; at 1.2 µM) was 7%, the growth inhibition ([6]; at 3.7 µM) was 9% and the growth inhibition [6, 16] was -132%. The growth inhibition ([6]; at 11.0 µM) was 27%, the growth inhibition ([6]; at 33.0 µM) was 73% (active) and the growth inhibition [6, 17] was 75% (active). The growth inhibition ([6]; at 50.0 µM) was 78.8% (active), the growth inhibition ([6]; at 100.0 µM) was 98% (active) and the growth inhibition ([7]; at 1.2 µM) was 1%. For the same compound, the growth inhibition ([7]; at 3.7 µM) was -1%, the growth inhibition ([7]; at 11.0 µM) was 10% and the growth inhibition ([7]; at 33.0 µM) was 20%. The growth inhibition ([7]; at 100.0 µM) was 59%, the growth inhibition [8, 16] was -61% and the growth inhibition [8, 17] was 3%. For the same compound, the growth inhibition ([8]; at 50.0 µM) was 47.4%, the growth inhibition ([9]; at 1.2 µM) was 1% and the growth inhibition ([9]; at 3.7 µM) was -1%. The growth inhibition ([9]; at 11.0 µM) was 3%, the growth inhibition ([9]; at 33.0 µM) was 3% and the growth inhibition ([9]; at 100.0 µM) was 60%. The growth inhibition [10, 16] was -57%, the growth inhibition [10, 17] was -39% and the growth inhibition ([10]; at 50.0 µM) was 76.6% (active). For the same compound, the growth inhibition ([11]; at 1.2 µM) was -4%, the growth inhibition ([11]; at 3.7 µM) was -3% and the growth inhibition [11, 16] was -30%. It also gave a growth inhibition ([11]; at 11.0 µM) of 9%, a growth inhibition ([11]; at 33.0 µM) of 30% and a growth inhibition [11, 17] of 44%. The growth inhibition ([11]; at 50.0 µM) was 78.5% (active), the growth inhibition ([11]; at 100.0 µM) was 94% (active) and the growth inhibition ([12]; at 1.2 µM) was 2%. The growth inhibition ([12]; at 3.7 µM) was 3%, the growth inhibition ([12]; at 11.0 µM) was 5% and the growth inhibition ([12]; at 33.0 µM) was 11%. For the same compound, the growth inhibition ([12]; at 100.0 µM) was 83% (active), the growth inhibition ([13]; at 1.2 µM) was 8% and the growth inhibition ([13]; at 3.7 µM) was 1%. The growth inhibition ([13]; at 11.0 µM) was 5%, the growth inhibition ([13]; at 33.0 µM) was 19% and the growth inhibition ([13]; at 100.0 µM) was 90% (active). For the same compound, the growth inhibition ([14]; at 1.2 µM) was 3%, the growth inhibition ([14]; at 3.7 µM) was 3% and the growth inhibition ([14]; at 11.0 µM) was 15%. The growth inhibition ([14]; at 33.0 µM) was 42%, the growth inhibition ([14]; at 100.0 µM) was 99% (active) and the growth inhibition [1, 16] was -117%. The growth inhibition [1, 17] was 10%, the growth inhibition ([1]; at 50.0 µM) was 96.5% (active) and the growth inhibition ([2]; at 1.2 µM) was 1%. It also gave a growth inhibition ([2]; at 3.7 µM) of 3%, a growth inhibition ([2]; at 11.0 µM) of 14% and a growth inhibition ([2]; at 33.0 µM) of 44%. For the same compound, the growth inhibition ([2]; at 100.0 µM) was 96% (active).

O=S1(=O)c2ccccc2N=C(c2ccccc2Cl)CC1c1ccc(F)cc1 (stereo unspecified) gave a growth inhibition ([3]; at 1.2 µM) of 21%, a growth inhibition ([3]; at 3.7 µM) of 24% and a growth inhibition ([3]; at 11.0 µM) of 28%. It also gave a growth inhibition ([3]; at 33.0 µM) of 35%, a growth inhibition ([3]; at 100.0 µM) of 34% and a growth inhibition ([4]; at 1.2 µM) of 0%. The growth inhibition ([4]; at 3.7 µM) was -4%, the growth inhibition ([4]; at 11.0 µM) was 25% and the growth inhibition ([4]; at 33.0 µM) was 36%. For the same compound, the growth inhibition ([4]; at 100.0 µM) was 8%, the growth inhibition ([6]; at 1.2 µM) was -39% and the growth inhibition ([6]; at 3.7 µM) was -34%. For the same compound, the growth inhibition [6, 16] was -7%, the growth inhibition ([6]; at 11.0 µM) was -18% and the growth inhibition ([6]; at 33.0 µM) was 17%. For the same compound, the growth inhibition [6, 17] was 29%, the growth inhibition ([6]; at 50.0 µM) was 18.3% and the growth inhibition ([6]; at 100.0 µM) was 13%. The growth inhibition ([15]; at 1.2 µM) was -52%, the growth inhibition ([15]; at 3.7 µM) was -27% and the growth inhibition [15, 16] was -22%. For the same compound, the growth inhibition ([15]; at 11.0 µM) was -29%, the growth inhibition ([15]; at 33.0 µM) was 0% and the growth inhibition [15, 17] was -10%. The growth inhibition ([15]; at 50.0 µM) was -10.2%, the growth inhibition ([15]; at 100.0 µM) was -27% and the growth inhibition ([7]; at 1.2 µM) was -32%. For the same compound, the growth inhibition ([7]; at 3.7 µM) was -47%, the growth inhibition ([7]; at 11.0 µM) was -25% and the growth inhibition ([7]; at 33.0 µM) was -3%. For the same compound, the growth inhibition ([7]; at 100.0 µM) was -6%, the growth inhibition [8, 16] was -5% and the growth inhibition [8, 17] was -8%. It also gave a growth inhibition ([8]; at 50.0 µM) of 61%, a growth inhibition ([9]; at 1.2 µM) of -9% and a growth inhibition ([9]; at 3.7 µM) of -8%. It also gave a growth inhibition ([9]; at 11.0 µM) of -10%, a growth inhibition ([9]; at 33.0 µM) of -1% and a growth inhibition ([9]; at 100.0 µM) of -13%. For the same compound, the growth inhibition [10, 16] was 17%, the growth inhibition [10, 17] was 16% and the growth inhibition ([10]; at 50.0 µM) was 31.5%. It also gave a growth inhibition ([11]; at 1.2 µM) of -4%, a growth inhibition ([11]; at 3.7 µM) of -16% and a growth inhibition [11, 16] of -20%. For the same compound, the growth inhibition ([11]; at 11.0 µM) was -5%, the growth inhibition ([11]; at 33.0 µM) was -2% and the growth inhibition [11, 17] was 56%. For the same compound, the growth inhibition ([11]; at 50.0 µM) was 3.25%, the growth inhibition ([11]; at 100.0 µM) was 13% and the growth inhibition ([12]; at 1.2 µM) was -6%. It also gave a growth inhibition ([12]; at 3.7 µM) of -8%, a growth inhibition ([12]; at 11.0 µM) of -20% and a growth inhibition ([12]; at 33.0 µM) of 7%. It also gave a growth inhibition ([12]; at 100.0 µM) of 25%, a growth inhibition ([13]; at 1.2 µM) of -17% and a growth inhibition ([13]; at 3.7 µM) of -10%. It also gave a growth inhibition ([13]; at 11.0 µM) of -8%, a growth inhibition ([13]; at 33.0 µM) of 13% and a growth inhibition ([13]; at 100.0 µM) of 7%. For the same compound, the growth inhibition ([14]; at 1.2 µM) was -7%, the growth inhibition ([14]; at 3.7 µM) was 8% and the growth inhibition ([14]; at 11.0 µM) was -15%. The growth inhibition ([14]; at 33.0 µM) was 17%, the growth inhibition ([14]; at 100.0 µM) was 33% and the growth inhibition [1, 16] was -26%. For the same compound, the growth inhibition [1, 17] was 81% (active), the growth inhibition ([1]; at 50.0 µM) was 72.5% (active) and the growth inhibition ([2]; at 1.2 µM) was -3%. The growth inhibition ([2]; at 3.7 µM) was 2%, the growth inhibition ([2]; at 11.0 µM) was 18% and the growth inhibition ([2]; at 33.0 µM) was 36%. It also gave a growth inhibition ([2]; at 100.0 µM) of 22%.
